# Screens: PubChem BioAssay, several laboratories
# Most compounds without a hit are left out; they make up all but 3.9% or so of the library.
# PrPC TRFRET = inhibitors of human cell surface prion protein PrPC, primary screen, cell-based, TR-FRET; Major prion protein (Homo sapiens), P04156; TR-FRET read-out; inhibition, % at 13.8 µM; 370,000 compounds, 0.43% hits; AID 720596, 2013; in the data active means inhibition above about 24%; further: 0% = median of the test wells and 100% = reference compound wells
# SARS 3CLpro inh = SARS-CoV 3CLpro protease inhibitors, primary screen, biochemical, quenched FRET | Replicase polyprotein 1ab (Severe acute respiratory syndrome coronavirus), P0C6X7 | recombinant SARS-CoV 3CLpro, quenched FRET peptide cleavage | inhibition, % at 6 µM | 290,000 compounds, 0.14% hits | AID 1706, 2009; in the data active means inhibition above about 12%
# BH1578 lux ind = inducers of Vibrio cholerae quorum light production without autoinducers, primary screen, BH1578 luxS cqsA deficient, single point; V. cholerae BH1578 lux reporter, luminescence, 6 h; AID 588436, 2011; 350,000 compounds, 0.16% hits; activation, % at 18.7 µM; in the data active means activation mostly above about 9.7%, no sharp cut-off
# GDH-TPI counter-1 = GDH-TPI coupling enzyme inhibitors, primary screen, artefact control for M. tuberculosis FBA inhibitor project, biochemical, absorbance, full deck; GDH-TPI coupled enzyme counterscreen, NADH absorbance; inhibition, % at 4.8 µM; 360,000 compounds, 1.2% hits; in the data active means inhibition above about 30%;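 further: 0% = DMSO wells and 100% = wells lacking the enzyme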
# FBA Mtb inh = Mtb FBA enzyme inhibitors, primary screen, biochemical, fluorescence, strain H37Rv | 360,000 compounds, 2.3% hits | inhibition, % at 1 µM | purified M. tuberculosis FBA, fluorescence read-out | Fructose-bisphosphate aldolase (Mycobacterium tuberculosis (strain ATCC 25618 / H37Rv)), … | AID 588726, 2011;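 further: 0% = vehicle and 100% = reference inhibitor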
# Target sequence (P9WQA3 whole entry, looked up): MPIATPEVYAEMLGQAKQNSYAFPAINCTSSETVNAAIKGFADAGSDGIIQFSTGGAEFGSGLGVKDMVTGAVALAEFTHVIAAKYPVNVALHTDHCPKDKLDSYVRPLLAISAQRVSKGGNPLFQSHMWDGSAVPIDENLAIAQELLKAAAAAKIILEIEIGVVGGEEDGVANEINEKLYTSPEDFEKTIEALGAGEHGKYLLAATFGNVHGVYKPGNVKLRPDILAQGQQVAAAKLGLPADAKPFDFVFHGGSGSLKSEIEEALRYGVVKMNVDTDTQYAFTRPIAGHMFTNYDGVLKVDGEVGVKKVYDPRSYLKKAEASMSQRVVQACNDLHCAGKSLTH
# Mtb FBA confirm = M. tuberculosis aldolase blockers, biochemical, fluorescence, strain H37Rv, confirmation; 5,600 compounds, 78% hits; shares compounds with FBA Mtb inh; purified M. tuberculosis FBA, fluorescence read-out; inhibition, % at 1 µM; AID 651616, 2012;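 further: 0% = vehicle wells and 100% = reference inhibitor wells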
# GDH-TPI counter-2 = GDH-TPI coupling enzyme inhibitors, artefact control for M. tuberculosis FBA inhibitor project, biochemical, fluorescence, high throughput; shares compounds with FBA Mtb inh; GDH-TPI coupled enzyme counterscreen; inhibition, % at 1 µM; 5,600 compounds, 81% hits; in the data active means inhibition above about 10%
# GDH-TPI dose = GDH-TPI coupling enzyme inhibitors, dose response, artefact control for M. tuberculosis FBA inhibitor project, biochemical, fluorescence, IC50; IC50, µM; GDH-TPI coupled enzyme assay, artifact counterscreen; AID 652145, 2013; 170 compounds, 79% hits; shares compounds with FBA Mtb inh; call rule not given here
# Starred values were filed as active, the others as inactive; i = inactive; . = not tested or not shown; + = active, no number. Unless noted, no stated cut-off is given here; in the data, active means inhibition above about 27%; inactive means the rest.
SMILES,PrPC TRFRET,SARS 3CLpro inh,BH1578 lux ind,GDH-TPI counter-1,FBA Mtb inh,Mtb FBA confirm,GDH-TPI counter-2,others
CCOC(=O)NN1C(=O)c2ccccc2NC12CCCC2,-8,1,0,5,59*,163*,139*,
CCCc1cc(=O)oc2cc(C)cc(OC(C)C(=O)NCCCn3ccnc3)c12 (stereo unspecified),-3,0,0,10,75*,175*,164*,
CC1(C)Cc2c(c(-c3ccccc3)[nH]c(=O)c2C#N)CS1,-4,0,0,25,29*,44*,50*,
CC(C)OC(=O)c1c(N)n(Cc2ccco2)c2nc3ccccc3nc12,-3,2,4,-14,43*,131*,98*,
Cc1nc2nc(Cc3ccccc3)[nH]n2c(=O)c1Cl,4,-3,-3,-7,29*,49*,50*,
CCC(=O)NC(c1ccco1)c1cc(Cl)c2ccccc2c1O (stereo unspecified),1,.,-1,12,30*,79*,56*,
COC(=O)CSc1nc(-c2cccs2)ccc1C#N,12,3,0,-4,71*,+,+,
CC(C)CNc1cccc2c1S(=O)(=O)N(Cc1cccc(F)c1)[C@@H](C)[C@H](c1ccccc1)O2,7,.,.,.,.,.,.,
COc1cccc(Nc2ccc(C(=O)O)cc2N)c1,-16,5,i,15,62*,49*,49*,
COc1ccc(Cc2[nH]n3c(=O)cc(C)nc3c2-c2ccccc2)cc1,-6,3,0,0,27*,157*,147*,
Cc1ccc2nc3c(cc(C(=O)NCc4ccco4)c(=N)n3C3CCCC3)c(=O)n2c1,-12,-2,i,-1,39*,92*,76*,
C[C@]12c3[nH]c4cc(-c5ccco5)ccc4c3CCN1C(=O)[C@@H](CC(=O)NCCc1ccccn1)C[C@@H]2C(=O)N1CCCCC1,-11,.,0,17,43*,68*,47*,
CC(C)OC(=O)c1nnn(-c2nonc2N)c1CN1CCc2ccccc2C1,5,2,5,-3,1,.,.,
O=C(CSc1ccsc1[N+](=O)[O-])NCCc1ccc(Cl)cc1,2,0,i,-1,-11,.,.,
CCC(C)(C)n1nnnc1C(c1cc2cc3c(cc2[nH]c1=O)OCO3)N1CCN(C)CC1 (stereo unspecified),1,0,0,25,59*,32*,28*,
Cc1ccn2cc(-c3cccc(NS(C)(=O)=O)c3)nc2c1,1,9,0,4,37*,60*,31*,
CCCCn1c(CCc2ccccc2)nc2cc3[nH]c(=O)c(C(C)C)nc3cc21,-2,0,1,8,33*,61*,50*,
O=C(CN1C(=O)NC2(CCCCC2)C1=O)NCc1ccc2c(c1)OCO2,2,0,-2,1,-2,.,.,
Cc1ccc(NC(=O)CCCCCN2C(=O)[C@@H]3Cc4ccccc4CN3C2=O)cc1,0,-4,-3,6,53*,-5,-7,
CCCN1C[C@@H](C)[C@@H](OC)CN(C)C(=O)c2ccc(NC(=O)c3cccc(F)c3)cc2OC[C@H]1C,2,.,.,.,.,.,.,
O=C(Nc1nc2ccccc2n1CCOc1ccc(Cl)cc1)c1ccco1,8,4,-1,3,5,.,.,
COc1ccc(C(CNC(=O)CNC(=O)c2ccccc2Cl)N2CCCC2)cc1 (stereo unspecified),-3,.,-5,8,0,.,.,
CN(C)C(=O)c1ccc(-c2cc3onc(-c4ccccc4)c3c(=O)n2C)cc1,7,.,i,4,2,.,.,
COc1ccc(N(C)S(=O)(=O)c2cccc(C(=O)OCC(=O)c3c(N)n(C)c(=O)n(C)c3=O)c2)cc1,10,.,4,2,-2,.,.,
CCOC(=O)c1cc2c(=O)n3ccccc3nc2n(CCOC)c1=NC(=O)c1c(-c2c(F)cccc2Cl)noc1C,-3,0,0,37*,49*,178*,166*,
SMILES,PrPC TRFRET,SARS 3CLpro inh,BH1578 lux ind,GDH-TPI counter-1,FBA Mtb inh,Mtb FBA confirm,GDH-TPI counter-2,others
CC(C)NC(=O)C1(C)CCN1Cc1ccc(Cl)cc1 (stereo unspecified),-3,.,-1,14,-6,.,.,
COc1ccc(Oc2ccccc2C=O)cc1,-7,7,i,9,-2,.,.,
CC(=O)Nc1nonc1NC(=O)c1ccc(F)cc1,7,0,.,-16,0,.,.,
O=C1CCOc2cc(OCc3ccccc3)ccc21,0,-1,-2,-3,3,.,.,
O=C(O)c1ccccc1N/C=C\[N+](=O)[O-],-5,-3,i,7,32*,71*,56*,
COc1ccc(CNC(=O)COC(=O)CN2C(=O)NC3(CCCC3)C2=O)cc1,2,.,0,8,-3,.,.,
C[C@H](CO)N1C[C@H](C)[C@@H](CN(C)S(C)(=O)=O)Oc2c(NC(=O)Nc3ccc4c(c3)OCO4)cccc2C1=O,0,.,i,4,-1,.,.,
CC1CCCCN1C(=S)Nc1ccc2nc3n(c(=O)c2c1)CCCCC3 (stereo unspecified),21,-2,-1,5,30*,45*,39*,
Cc1ccc(-n2c(=O)c(C#N)cc3c(=O)n4cccc(C)c4nc32)cc1,0,2,i,-1,62*,138*,84*,
Cc1cccc(C(=O)N/N=C/c2ccc[nH]2)c1,5,3,0,21,1,.,.,
COC(=O)c1cc([N+](=O)[O-])c(-n2ccnc2)c([N+](=O)[O-])c1,-14,-7,0,3,-5,.,.,
CCN(CC)S(=O)(=O)c1ccc(N2CCCC2)c(NC(=O)CC(C)(C)C)c1,-7,4,i,6,1,.,.,
CN(CC(=O)Nc1cccc(F)c1)C(=O)CC1CCCCC1,-2,.,i,5,2,.,.,
Cc1ccc2cc(CN(c3ccccc3)S(=O)(=O)c3ccccc3)c(=O)[nH]c2c1,-8,3,0,10,2,.,.,
Cc1c(Cl)cnc(NC(=O)COC(=O)c2cccc(S(=O)(=O)N3c4ccccc4CC3C)c2)c1Cl (stereo unspecified),0,3,0,4,0,.,.,
O=C(CCCc1ccccc1)NCCS(=O)(=O)N1CCN(c2ccccc2)CC1,3,.,-6,8,-3,.,.,
O=C(O)CCN1C(=O)c2ccc(NC(=O)c3cccs3)cc2C1=O,-7,1,i,16,32*,183*,171*,
Cc1c(NC(=S)N/N=C/c2ccc(N(C)C)cc2)c(=O)n(-c2ccccc2)n1C,0,4,0,33*,33*,116*,88*,
